According to ChEMBL document CHEMBL2218924, “A broad activity screen in support of a chemogenomic map for kinase signalling research and drug discovery” (Biochem J, 2013):

biological target: Aurora kinase B (Homo sapiens) (UniProt Q96GD4); conditions: at 1 µM
Sequence (Q96GD4 whole entry): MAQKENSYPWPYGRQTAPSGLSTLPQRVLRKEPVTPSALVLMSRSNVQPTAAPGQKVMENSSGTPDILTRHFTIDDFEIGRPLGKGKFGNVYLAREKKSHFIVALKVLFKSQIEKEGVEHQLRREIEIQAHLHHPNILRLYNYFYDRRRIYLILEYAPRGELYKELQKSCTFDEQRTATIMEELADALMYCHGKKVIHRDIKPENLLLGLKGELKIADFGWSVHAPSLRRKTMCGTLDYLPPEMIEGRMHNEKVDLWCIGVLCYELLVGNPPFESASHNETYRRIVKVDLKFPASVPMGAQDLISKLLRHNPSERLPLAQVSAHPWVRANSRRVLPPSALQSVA

| Structure (SMILES) | residual activity |
| --- | --- |
| COc1ccc(CNc2nc(N(CCO)CCO)nc3c2ncn3C(C)C)cc1 | 95% |
| O=C1NC(=O)c2c1c1c3ccccc3[nH]c1c1[nH]c3cc(Br)ccc3c21 | 5% |
| O=C1Nc2cc(Br)ccc2/C1=C1/Nc2ccccc2/C1=N\O | 3% |
| Cc1cccc(-c2[nH]c(C(C)(C)C)nc2-c2ccc3c(c2)OCO3)n1 | 106% |
| COc1cc2ncnc(Nc3ccc(NC(=O)c4ccccc4)cc3)c2cc1OC | 2% |
| Nc1nc(Nc2ccc(S(N)(=O)=O)cc2)nn1C(=S)Nc1c(F)cccc1F | 0% |
| NC(=O)c1ccc2[nH]c(-c3ccc(Oc4ccc(Cl)cc4)cc3)nc2c1 | 68% |
| c1ccc(-c2n[nH]c3c2oc2ccccc23)cc1 | 39% |
| Oc1c2ccccc2c2c3c(cccc13)N=N2 | 1% |
| Cc1nc2cc3nc(-c4cccs4)cnc3cc2n1C | 80% |
| N#CC(C#N)=C(N)/C(C#N)=C/c1ccc(O)cc1 | 81% |
| Oc1ccc(-c2nc(-c3ccc(F)cc3)c(-c3ccncc3)[nH]2)cc1 | 69% |
| Oc1ccc(Nc2nc(-c3ccc(Cl)cc3)cs2)cc1 | 124% |
| CCN(CC)C(=O)c1ccc(Nc2nc(OCC3CCCCC3)c3nc[nH]c3n2)cc1 | -1% |
| O=C(Nc1cccc(Nc2cc(Nc3cccc(C(F)(F)F)c3)ncn2)c1)C1CC1 | 68% |
| C[C@@H](N)[C@H]1CC[C@H](C(=O)Nc2ccncc2)CC1 | 73% |
| CCC(=O)Nc1ccc2ncnc(Nc3cccc(Br)c3)c2c1 | 101% |
| CO[C@@H]1[C@H](N(C)C(=O)c2ccccc2)C[C@H]2O[C@]1(C)n1c3ccccc3c3c4c(c5c6ccccc6n2c5c31)C(=O)NC4 | 1% |

| Structure (SMILES) | residual activity |
| --- | --- |
| COc1cc2ncnc(N3CCN(C(=O)Nc4ccc(Oc5ccccc5)cc4)CC3)c2cc1OC | 15% |
| Nc1cccc(-c2cc3c(Oc4cccc(O)c4)ncnc3[nH]2)c1 | 9% |
| COc1ccc(C(=O)Nc2sc3c(c2C(N)=O)CCCC3)cc1OC | 69% |
| Cc1cncc2cccc(S(=O)(=O)N3CCCN(C(=O)CN)C[C@H]3C)c12 | 6% |
| O=C(Nc1cccc(Nc2nccc(Nc3cccc(C(F)(F)F)c3)n2)c1)C1CC1 | 1% |
| COc1cc2ncc(-c3ccccc3)nc2cc1OC | 83% |
| O=C1NC(=O)/C(=C\c2ccc3nccnc3c2)S1 | 71% |
| O=C1NC(=O)/C(=C/c2ccc3c(c2)OC(F)(F)O3)S1 | 74% |
| Nc1ccc2ncnc(NCCc3ccc(Oc4ccccc4)cc3)c2c1 | 41% |
| Cc1ccc(NC2=CC(=O)c3sc(C)nc3C2=O)cc1 | 104% |
| Oc1n[nH]c2nnc(-c3c(-c4ccccc4)nn4ccccc34)cc12 | 5% |
| COc1ccc(OC)c2c(=S)c3ccccc3[nH]c12 | 93% |
| O=C1Nc2ccc(Br)cc2/C1=C\c1cc2c([nH]1)CCCC2 | 18% |
| N#CCCc1ccc2c(c1)-c1[nH]c3ccc([N+](=O)[O-])cc3c1CC(=O)N2 | 8% |
| Cc1cc(Nc2nc(-c3ccccc3)nc3ccccc23)n[nH]1 | -2% |
| CC(=O)c1ccc(N2CCOCC2)cc1O | 100% |
| c1ccc(-c2n[nH]cc2-c2ccnc3ccccc23)nc1 | 75% |
